AC50 and outcome data for 3 compounds are collected here from PubChem BioAssay (EPA / NIEHS).

Inconclusive results are not listed. The source made the active and inactive calls. The calls were made as follows: active = hit-call score of the fitted dose curve at least 0.9, where 1 is the maximum; inconclusive = response in the unintended direction; inactive = score below 0.9.

The target in assay [1] is rat Catechol-O-Methyl Transferase (COMT), Comt (gene 24267) (UniProt P22734). Description: NVS_ENZ_rCOMT: NovaScreen (NVS) Enzymatic Assay for rat Catechol-O-Methyl Transferase (COMT) (AID 2283235). In outline:
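Cell-free enzyme activity with protein extracted from rat dorsal striatum, measured by HPLC with absorbance detection. Compounds screened at 25 uM in duplicate; actives then run in concentration-response up to 50 uM, loss of signal versus DMSO.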

Assay [2] addresses bovine Dopamine Receptor (DR), Non-selective Binding, DRD1 (gene 281125) (UniProt Q95136). Description: NVS_GPCR_bDR_NonSelective: NovaScreen (NVS) G Protein-Coupled Receptor Assay for bovine Dopamine Receptor (DR), Non-selective Binding (AID 2283241). In outline: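 Bovine striatal membranes; radioligand displacement read by filtration and scintillation counting 1 h after dosing, loss of signal vs DMSO. Screened in duplicate at 25 uM, then concentration-response for hits.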

Assay [3] in a line: NVS_GPCR_bNPY_NonSelective: NovaScreen (NVS) G Protein-Coupled Receptor Assay for bovine Neuropeptide Y (NPY) Receptor, Non-selective Binding (AID 2283245). A digest of the protocol: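 Bovine hippocampal membranes incubated 1 hour with radioligand and test chemical. Bound ligand measured by filter-based scintillation counting. Single-concentration screen at 25 uM in duplicate, then concentration-response up to 50 uM.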

Sequence of rat Catechol-O-Methyl Transferase (COMT), Comt (gene 24267) (P22734 whole entry, looked up): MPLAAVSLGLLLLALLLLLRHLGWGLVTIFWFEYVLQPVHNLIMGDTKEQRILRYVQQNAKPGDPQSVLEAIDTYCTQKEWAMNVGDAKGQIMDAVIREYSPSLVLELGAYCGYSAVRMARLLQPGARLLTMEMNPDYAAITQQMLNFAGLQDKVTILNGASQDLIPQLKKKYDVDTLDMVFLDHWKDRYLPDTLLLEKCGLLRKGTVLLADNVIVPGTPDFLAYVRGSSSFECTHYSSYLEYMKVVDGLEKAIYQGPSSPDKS
Sequence of bovine Dopamine Receptor (DR), Non-selective Binding, DRD1 (gene 281125) (Q95136 whole entry, looked up): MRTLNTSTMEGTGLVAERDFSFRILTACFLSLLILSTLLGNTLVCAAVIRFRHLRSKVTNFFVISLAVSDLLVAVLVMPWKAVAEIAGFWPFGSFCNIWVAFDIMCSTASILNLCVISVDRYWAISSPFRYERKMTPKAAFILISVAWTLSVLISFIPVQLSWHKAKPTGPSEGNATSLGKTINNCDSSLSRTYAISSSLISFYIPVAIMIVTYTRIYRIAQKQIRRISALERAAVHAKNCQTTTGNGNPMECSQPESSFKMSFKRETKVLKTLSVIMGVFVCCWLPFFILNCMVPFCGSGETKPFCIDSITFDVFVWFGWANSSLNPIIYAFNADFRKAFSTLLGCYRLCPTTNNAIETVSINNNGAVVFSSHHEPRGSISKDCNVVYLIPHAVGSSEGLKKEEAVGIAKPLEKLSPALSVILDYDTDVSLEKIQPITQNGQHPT

Broadly, the AC50 is the concentration giving half of the maximal activity seen. For the compound `S=C(S)NCCNC(=S)S.[Mn+2].[S-]C([S-])=NCCN=C([S-])[S-].[Zn+2]`, the half-maximal activity concentration (AC50) in assay [1] was 21.1 µM (active).

On to `CCCN(CCC)c1c([N+](=O)[O-])cc(C(F)(F)F)c(N)c1[N+](=O)[O-]`, for which, in assay [2], the result was inactive.

Consider `CC(C)(C)[C@@H](O)[C@@H](Cc1ccc(Cl)cc1)n1cncn1`, for which the AC50 in assay [3] is 46.6 µM (active).
